Numbering of substitutions follows the chain as printed.
Assays:
Experiment in all cases: PBM; 200 nM protein, PBS
Settings in all cases: dsDNA, one strand shown
SIX6 [1] = biological target: T1, SIX6 (Homo sapiens, UniProt O95475 114-200, L167I)
T1 sequence: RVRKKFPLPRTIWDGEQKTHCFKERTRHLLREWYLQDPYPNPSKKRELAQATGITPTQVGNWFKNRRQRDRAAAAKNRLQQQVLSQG

SIX6 [2] = biological target: T2, SIX6 (Homo sapiens, UniProt O95475 114-200, L143V)
T2 sequence: T1 sequence with L30V, I54L

SIX6 [3] = biological target: T3, SIX6 (Homo sapiens, UniProt O95475 114-200, H141N)
T3 sequence: T1 sequence with H28N, I54L

SIX6 [4] = biological target: T4, SIX6 (Homo sapiens, UniProt O95475 114-200, T165P)
T4 sequence: T1 sequence with T52P, I54L

SIX6 [5] = biological target: T5, SIX6 (Homo sapiens, UniProt O95475 114-200, L167M)
T5 sequence: T1 sequence with I54M

SIX6 [6] = biological target: T6, SIX6 (Homo sapiens, UniProt O95475 114-200, L143M)
T6 sequence: T1 sequence with L30M, I54L

SIX6 [7] = biological target: T7, SIX6 (Homo sapiens, UniProt O95475 114-200, L143I)
T7 sequence: T1 sequence with L30I, I54L

SIX6 [8] = biological target: T8, SIX6 (Homo sapiens, UniProt O95475 114-200, T165G)
T8 sequence: T1 sequence with T52G, I54L

SIX6 [9] = biological target: T9, SIX6 (Homo sapiens, UniProt O95475 114-200, T139Q)
T9 sequence: T1 sequence with T26Q, I54L

SIX6 [10] = biological target: T10, SIX6 (Homo sapiens, UniProt O95475 114-200, T165A)
T10 sequence: T1 sequence with T52A, I54L

SIX6 [11] = biological target: T11, SIX6 (Homo sapiens, UniProt O95475 114-200, L167V)
T11 sequence: T1 sequence with I54V

SIX6 [12] = biological target: T12, SIX6 (Homo sapiens, UniProt O95475 114-200)
T12 sequence: T1 sequence with I54L

SIX6 [13] = biological target: T13, SIX6 (Homo sapiens, UniProt O95475 114-200, T165I)
T13 sequence: T1 sequence with T52I, I54L

NKX3-2 [14] = biological target: NKX3-2 (Homo sapiens, UniProt P78367 192-278, P234S)
NKX3-2 (Homo sapiens, UniProt P78367 192-278, P234S), sequence (P78367 192-278 P234S): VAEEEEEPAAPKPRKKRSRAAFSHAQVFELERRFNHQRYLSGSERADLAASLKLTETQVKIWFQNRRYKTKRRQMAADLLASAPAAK

NKX3-2 [15] = biological target: NKX3-2 (Homo sapiens, UniProt P78367 192-278)
NKX3-2 (Homo sapiens, UniProt P78367 192-278), sequence (P78367 192-278): as the sequence (P78367 192-278 P234S) above, with S43P counted along it

Sequence	binding signal (SIX6 [1])	binding signal (SIX6 [2])	binding signal (SIX6 [3])	binding signal (SIX6 [4])	binding signal (SIX6 [5])	binding signal (SIX6 [6])	binding signal (SIX6 [7])	binding signal (SIX6 [8])	binding signal (SIX6 [9])	binding signal (SIX6 [10])	binding signal (SIX6 [11])	binding signal (SIX6 [12])	binding signal (SIX6 [13])	binding signal (NKX3-2 [14])	binding signal (NKX3-2 [15])
AAGGCCGC	8.93 upbm affinity estimate (log intensity, higher = more binding, comparable within an allelic series)	8.99 upbm affinity estimate (log intensity, higher = more binding, comparable within an allelic series)	8.93 upbm affinity estimate (log intensity, higher = more binding, comparable within an allelic series)	8.98 upbm affinity estimate (log intensity, higher = more binding, comparable within an allelic series)	8.92 upbm affinity estimate (log intensity, higher = more binding, comparable within an allelic series)	8.92 upbm affinity estimate (log intensity, higher = more binding, comparable within an allelic series)	8.97 upbm affinity estimate (log intensity, higher = more binding, comparable within an allelic series)	8.93 upbm affinity estimate (log intensity, higher = more binding, comparable within an allelic series)	8.96 upbm affinity estimate (log intensity, higher = more binding, comparable within an allelic series)	8.9 upbm affinity estimate (log intensity, higher = more binding, comparable within an allelic series)	8.89 upbm affinity estimate (log intensity, higher = more binding, comparable within an allelic series)	8.92 upbm affinity estimate (log intensity, higher = more binding, comparable within an allelic series)	8.95 upbm affinity estimate (log intensity, higher = more binding, comparable within an allelic series)	10.5 upbm affinity estimate (log intensity, higher = more binding, comparable within an allelic series)	10.6 upbm affinity estimate (log intensity, higher = more binding, comparable within an allelic series)
GATATCAA	11.4 upbm affinity estimate (log intensity, higher = more binding, comparable within an allelic series)	10.5 upbm affinity estimate (log intensity, higher = more binding, comparable within an allelic series)	11.3 upbm affinity estimate (log intensity, higher = more binding, comparable within an allelic series)	10 upbm affinity estimate (log intensity, higher = more binding, comparable within an allelic series)	10.8 upbm affinity estimate (log intensity, higher = more binding, comparable within an allelic series)	11 upbm affinity estimate (log intensity, higher = more binding, comparable within an allelic series)	10.3 upbm affinity estimate (log intensity, higher = more binding, comparable within an allelic series)	11.3 upbm affinity estimate (log intensity, higher = more binding, comparable within an allelic series)	11.1 upbm affinity estimate (log intensity, higher = more binding, comparable within an allelic series)	11.3 upbm affinity estimate (log intensity, higher = more binding, comparable within an allelic series)	11.1 upbm affinity estimate (log intensity, higher = more binding, comparable within an allelic series)	11.1 upbm affinity estimate (log intensity, higher = more binding, comparable within an allelic series)	11.1 upbm affinity estimate (log intensity, higher = more binding, comparable within an allelic series)		
CAGGACCG	9.24 upbm affinity estimate (log intensity, higher = more binding, comparable within an allelic series)	9.05 upbm affinity estimate (log intensity, higher = more binding, comparable within an allelic series)	9.24 upbm affinity estimate (log intensity, higher = more binding, comparable within an allelic series)	9.18 upbm affinity estimate (log intensity, higher = more binding, comparable within an allelic series)	9.01 upbm affinity estimate (log intensity, higher = more binding, comparable within an allelic series)	9.2 upbm affinity estimate (log intensity, higher = more binding, comparable within an allelic series)	9.14 upbm affinity estimate (log intensity, higher = more binding, comparable within an allelic series)	9.28 upbm affinity estimate (log intensity, higher = more binding, comparable within an allelic series)	9.23 upbm affinity estimate (log intensity, higher = more binding, comparable within an allelic series)	9.16 upbm affinity estimate (log intensity, higher = more binding, comparable within an allelic series)	9.19 upbm affinity estimate (log intensity, higher = more binding, comparable within an allelic series)	9.17 upbm affinity estimate (log intensity, higher = more binding, comparable within an allelic series)	9.13 upbm affinity estimate (log intensity, higher = more binding, comparable within an allelic series)		
CGATACCA	10.8 upbm affinity estimate (log intensity, higher = more binding, comparable within an allelic series)	10 upbm affinity estimate (log intensity, higher = more binding, comparable within an allelic series)	10.8 upbm affinity estimate (log intensity, higher = more binding, comparable within an allelic series)	9.44 upbm affinity estimate (log intensity, higher = more binding, comparable within an allelic series)	10.3 upbm affinity estimate (log intensity, higher = more binding, comparable within an allelic series)	10.7 upbm affinity estimate (log intensity, higher = more binding, comparable within an allelic series)	10.1 upbm affinity estimate (log intensity, higher = more binding, comparable within an allelic series)	11 upbm affinity estimate (log intensity, higher = more binding, comparable within an allelic series)	11.1 upbm affinity estimate (log intensity, higher = more binding, comparable within an allelic series)	10.8 upbm affinity estimate (log intensity, higher = more binding, comparable within an allelic series)	10.6 upbm affinity estimate (log intensity, higher = more binding, comparable within an allelic series)	10.8 upbm affinity estimate (log intensity, higher = more binding, comparable within an allelic series)	10.6 upbm affinity estimate (log intensity, higher = more binding, comparable within an allelic series)		
GCGTATCA	11.3 upbm affinity estimate (log intensity, higher = more binding, comparable within an allelic series)	10.2 upbm affinity estimate (log intensity, higher = more binding, comparable within an allelic series)	11.1 upbm affinity estimate (log intensity, higher = more binding, comparable within an allelic series)	9.54 upbm affinity estimate (log intensity, higher = more binding, comparable within an allelic series)	10.5 upbm affinity estimate (log intensity, higher = more binding, comparable within an allelic series)	11.2 upbm affinity estimate (log intensity, higher = more binding, comparable within an allelic series)	10.3 upbm affinity estimate (log intensity, higher = more binding, comparable within an allelic series)	11.3 upbm affinity estimate (log intensity, higher = more binding, comparable within an allelic series)	11.2 upbm affinity estimate (log intensity, higher = more binding, comparable within an allelic series)	11.3 upbm affinity estimate (log intensity, higher = more binding, comparable within an allelic series)	10.9 upbm affinity estimate (log intensity, higher = more binding, comparable within an allelic series)	11.1 upbm affinity estimate (log intensity, higher = more binding, comparable within an allelic series)	11.1 upbm affinity estimate (log intensity, higher = more binding, comparable within an allelic series)		
GGTATCAA	11.6 upbm affinity estimate (log intensity, higher = more binding, comparable within an allelic series)	10.6 upbm affinity estimate (log intensity, higher = more binding, comparable within an allelic series)	11.7 upbm affinity estimate (log intensity, higher = more binding, comparable within an allelic series)	9.74 upbm affinity estimate (log intensity, higher = more binding, comparable within an allelic series)	11 upbm affinity estimate (log intensity, higher = more binding, comparable within an allelic series)	11.4 upbm affinity estimate (log intensity, higher = more binding, comparable within an allelic series)	10.6 upbm affinity estimate (log intensity, higher = more binding, comparable within an allelic series)	11.6 upbm affinity estimate (log intensity, higher = more binding, comparable within an allelic series)	11.5 upbm affinity estimate (log intensity, higher = more binding, comparable within an allelic series)	11.6 upbm affinity estimate (log intensity, higher = more binding, comparable within an allelic series)	11.4 upbm affinity estimate (log intensity, higher = more binding, comparable within an allelic series)	11.4 upbm affinity estimate (log intensity, higher = more binding, comparable within an allelic series)	11.4 upbm affinity estimate (log intensity, higher = more binding, comparable within an allelic series)		
